# Measured values reported in paper PMC4336329 (PLoS ONE, 2015).
# Among all 310,000 compounds or so, about 14,000 (4.5%) showed an effect of 50% or more. Effects have a minus sign here. This is one part of a sample in which strong results are shown more often than they occur.
# Biological target: human ether-à-go-go-related gene (hERG) potassium channel (human, UniProt Q12809)
# Experiment: primary screen, population patch clamp on CHO cells stably expressing hERG; higher = less effect of the substance
# 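Also: peak tail current of the secondary pulse compared with the same well before compound.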
# human ether-à-go-go-related gene (hERG) potassium channel, sequence (Q12809 whole entry, looked up): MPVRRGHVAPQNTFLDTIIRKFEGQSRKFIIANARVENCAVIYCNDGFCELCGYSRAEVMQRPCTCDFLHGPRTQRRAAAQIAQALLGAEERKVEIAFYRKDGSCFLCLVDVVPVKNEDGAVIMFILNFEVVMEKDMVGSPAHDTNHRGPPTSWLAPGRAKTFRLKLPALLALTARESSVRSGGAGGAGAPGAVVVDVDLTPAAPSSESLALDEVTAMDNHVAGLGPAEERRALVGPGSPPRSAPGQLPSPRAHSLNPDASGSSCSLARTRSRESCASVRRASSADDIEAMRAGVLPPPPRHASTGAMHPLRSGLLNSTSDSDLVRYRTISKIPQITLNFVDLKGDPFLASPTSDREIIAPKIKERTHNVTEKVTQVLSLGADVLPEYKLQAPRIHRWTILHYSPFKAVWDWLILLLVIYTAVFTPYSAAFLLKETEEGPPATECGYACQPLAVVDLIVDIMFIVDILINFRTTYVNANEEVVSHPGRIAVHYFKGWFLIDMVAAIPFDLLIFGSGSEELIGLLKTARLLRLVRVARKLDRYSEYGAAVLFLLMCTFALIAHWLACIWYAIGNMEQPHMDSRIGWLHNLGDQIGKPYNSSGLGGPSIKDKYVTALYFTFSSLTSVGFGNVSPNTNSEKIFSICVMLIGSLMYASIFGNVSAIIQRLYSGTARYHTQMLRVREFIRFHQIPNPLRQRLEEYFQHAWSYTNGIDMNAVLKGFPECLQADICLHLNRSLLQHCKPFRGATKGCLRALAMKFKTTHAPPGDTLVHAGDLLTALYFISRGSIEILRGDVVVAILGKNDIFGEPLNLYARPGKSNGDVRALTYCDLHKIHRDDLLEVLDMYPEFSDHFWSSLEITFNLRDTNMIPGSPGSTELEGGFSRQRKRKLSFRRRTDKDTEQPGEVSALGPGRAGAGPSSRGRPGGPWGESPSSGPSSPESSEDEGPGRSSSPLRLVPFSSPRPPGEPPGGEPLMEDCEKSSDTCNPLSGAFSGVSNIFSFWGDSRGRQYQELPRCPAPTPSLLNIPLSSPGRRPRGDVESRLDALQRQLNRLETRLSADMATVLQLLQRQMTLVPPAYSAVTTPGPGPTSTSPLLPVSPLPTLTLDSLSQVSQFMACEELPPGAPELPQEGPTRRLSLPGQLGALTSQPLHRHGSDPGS
row,Structure (SMILES),"hERG current change (%, negative = inhibition) at 10uM [%]"
1,CCOC(=O)C1CCN(C(=O)c2sc3nc(-c4ccccc4)cn3c2C)CC1,-41
2,Cc1c(C(=O)NC2CCOC2)oc2c(F)cccc12 (centres unmarked),30.1
3,COc1ccc(/C=N/NC(=O)C(=O)N2CCN(c3ccccc3OC)CC2)cc1,-27.6
4,CC1CCN(CCc2nc3cc(NC(=O)Nc4ccccc4)ccc3n2C)CC1,-44.4
5,COc1ccc(NC(=O)c2cccnc2Sc2ccccc2)c(OC)c1,7.52
6,C=CCc1ccccc1OCC(O)CN(CC)CC.Cl (centres unmarked),-30.5
7,Cc1cc(Nc2nn(C)c(N)c2C#N)ccc1F,-14.8
8,O=C1N(Cc2cccnc2)C[C@@H]2C[C@@H](c3cccc(OCc4ccccc4)c3)N3CCC[C@@]123,-63.6
9,Brc1ccc(OCc2ccccc2)c(CNCC2CCCO2)c1.Cl (centres unmarked),-50
10,COc1ccc(CCn2c(SCC(=O)Nc3cc(C)on3)nc3ccccc3c2=O)cc1OC,0.454
11,CCOC(=O)C(NC(C)=O)(Nc1ccc(F)cc1)C(F)(F)F (centres unmarked),-3.72
12,O=C(Nc1cccc(C(F)(F)F)c1)C1CCCN(c2ncccn2)C1 (centres unmarked),-53.4
13,Cc1ccc(OCCNC(=O)c2ccccc2O)cc1,8.04
14,COc1ccccc1N1CCN(C2CCCN(C(=O)CC(F)(F)F)C2)CC1 (centres unmarked),12.4
15,CCOC(=O)C1=C(C)OC(N)=C(C#N)C1c1cc(OC)c2c(c1)OCO2 (centres unmarked),-20.6
16,CCCc1cc(=O)oc2cc(C)cc(OC(C)C(=O)NCc3cccnc3)c12 (centres unmarked),-47.3
17,CCn1cnc2cc(NCc3ccc(N(C)C)cc3)ccc21,-8.28
18,CCCNC(=O)/C(C#N)=C1\N=C(NC(=O)c2ccco2)c2ccccc21,-44.6
19,Nn1c(SCc2ccc(Br)cc2)nnc1-c1ccccn1,17.5
20,NC(=S)N/N=C/c1ccc(C23CC4CC(CC(C4)C2)C3)cc1,23.2
21,Cc1ccc(OCC(=O)Nc2cc(S(=O)(=O)N3CCCCC3)ccc2N2CCN(C)CC2)c(C)c1,-57.7

row,Structure (SMILES),"hERG current change (%, negative = inhibition) at 10uM [%]"
1,COc1ccc(/C=C2/CCc3ccccc3C2=O)cc1OC,-19.8
2,O=C(Nc1cccc(C(F)(F)F)c1)c1c(O)c2ccccc2[nH]c1=O,16
3,Cn1c(N=Nc2ccccc2)nc2ccccc21,4.08
4,CC(C)(C)c1ccc(NC(=O)N2CCCN(c3ccc([N+](=O)[O-])cn3)CC2)cc1,-25.9
5,O=C(O)C(=O)O.OC(COC(c1ccc(F)cc1)c1ccc(F)cc1)CN1CCCC1 (centres unmarked),-70.6
6,O=C(CCc1nnc2n(Cc3ccc(F)cc3)c(=O)c3ccccc3n12)NCCCN1CCOCC1,-16.4
7,FC(F)(F)c1cccc(Cc2noc(CN3CCCC3)n2)c1,15.6
8,COc1ccc(CC(=O)N2CCc3cc(OC)c(OC)cc3C2C)c(OC)c1 (centres unmarked),-6.22
9,Cc1cc(N2CCCC2)nc2ccc(NC(=S)NCCCN3CCC(C)CC3)cc12,-29.6
10,O=C(OCC(=O)N1CCN(C(=O)c2ccco2)CC1)c1ccccc1OCc1ccccc1,-43.3
11,CCCCCSc1cc(OC)c(CCNC)cc1OC.O=C(O)/C=C\C(=O)O,-48.2
12,Cl.OC(COc1c(F)cc(Br)cc1F)CN1CCOCC1 (centres unmarked),2.28
13,O=C(/C=C/c1ccccc1[N+](=O)[O-])N1CCN(c2ccccc2F)CC1,-13.8
14,CCn1cc(C(=O)NCc2cccnc2)c(=O)c2cc(F)c(N3CCN(C(=O)c4ccco4)CC3)cc21,-37.6
15,CCCNC(=O)C1(CC2CC(c3ccccc3)=NO2)CCN(C(=O)c2ccccc2)CC1 (centres unmarked),-68.9
16,CCn1ccnc1CN(C)Cc1nc(CCC(C)C)no1,4.23
17,CC(C)(Oc1ccc(Cl)cc1)C(=O)NC1CCN(Cc2ccccc2)CC1,-70.4
18,CSc1ccccc1OCc1cc(C(=O)N2CCC(Oc3cccnc3)CC2)no1,-37.4
19,Cc1ccc(C(=O)NC(=S)Nc2ccc(N3CCN(C(=O)c4ccco4)CC3)cc2)cc1,17.1
20,CC(C)NC(=S)N1CCN(C(c2ccccc2)c2ccccc2)CC1,-34.7
21,CC(C)(C)C(=O)Nc1nnc(SCC(=O)NC2CCCCC2)s1,2.34

row,Structure (SMILES),"hERG current change (%, negative = inhibition) at 10uM [%]"
1,CCn1c(SC/C=C/c2ccccc2)nnc1-c1cnccn1,-14.7
2,COc1ccccc1N1CCN(C(=O)c2cc(=O)c3ccc(C)cc3o2)CC1,-20.7
3,Cl.O=C(CCN1CCC(c2ccccc2)C1)c1ccc2c(c1)OCCO2 (centres unmarked),-56
4,Cc1cc(C(=O)COC(=O)c2cccnc2Cl)c(C)n1CC1CCCO1 (centres unmarked),-20.1
5,S=C(NCc1ccco1)N1CCN(Cc2ccco2)CC1,1.76
6,CN(Cc1ccccc1)C(=O)c1c[nH]c2ccc(S(=O)(=O)N3CCOCC3)cc2c1=O,3.03
7,O=C(CNC(=O)c1ccc(Br)o1)NNC(=O)c1ccc(Br)cc1,-35.6
8,COc1ccc(S(=O)(=O)N(C)CC(=O)N2CCN(c3ccc(F)cc3)CC2)cc1OC,-44
9,CN1CCN(C(CNC(=O)Nc2ccc(Cl)cc2)c2ccc(F)cc2)CC1 (centres unmarked),-56.3
10,CCOc1cc(/C=N/NC(=O)CN2CCCCC2)ccc1OCc1cccc(Cl)c1,-45.3
11,CCN(CC)C(=S)Nc1ccc2nc3n(c(=O)c2c1)CCCCC3,-21.8
12,CCOC(=O)N1CCN(S(=O)(=O)c2ccc(C(=O)N(CCCN(C)C)c3nc4ccc(OC)cc4s3)cc2)CC1.Cl,-73.5
13,CN(C)Cc1nc2c([nH]1)c(=O)n(C)c(=O)n2C,-0.353
14,CC1CCCCN1CCNC(=O)CN1C(=O)CSc2ccc(S(=O)(=O)N3CCCCC3)cc21 (centres unmarked),-17.6
15,Oc1ccc(-c2ccccc2)cc1CN1CCCCCC1,-52.1
16,OC1(c2ccc(Cl)cc2)CCN(Cc2c[nH]c3ccccc23)CC1,-63.7
17,COc1cc(C(=O)OCCN2CCCCC2)ccc1O.Cl,3.87
18,COc1ccc(N2CCN(C(=O)COC(=O)CCc3ccccc3)CC2)cc1,-0.829
19,Cc1ccc(/C=C(\NC(=O)c2ccccc2)C(=O)NC2CCN(Cc3ccccc3)CC2)o1,-55.5
20,Cc1ccc(S(=O)(=O)N2CCN(C(=O)c3cc(=O)c4ccccc4o3)CC2)cc1,-55
21,CCOC(=O)C1(CCCc2ccccc2)CCN(C(=O)CCOC)CC1,-46.8

row,Structure (SMILES),"hERG current change (%, negative = inhibition) at 10uM [%]"
1,O=C(Nc1cc(Cl)ccc1O)C1CC(c2ccccc2O)=NO1 (centres unmarked),-5.36
2,O=C(Nc1ccnn1C1CCN(Cc2cccc(F)c2F)CC1)C1CCCC1,-23.2
3,Cc1ccccc1CN1CCN(CC(=O)NCc2ccccc2)CC1,-22.8
4,O=[N+]([O-])c1ccccc1S(=O)(=O)Nc1ccc(S(=O)(=O)N2CCOCC2)cc1,14.7
5,CCOCc1nnc(NC(=O)C2CC(=O)N(C3CCCC3)C2)s1 (centres unmarked),4.92
6,CC(C)(C)c1cc(NCCCn2ccnc2)n2ncc(-c3ccccc3)c2n1,-18
7,CCCN1CCN(C2CCCCC2NS(=O)(=O)c2ccc(Cl)cc2)CC1 (centres unmarked),-63.4
8,CCCCC(=O)NC(c1ccco1)c1c(O)ccc2ccccc12 (centres unmarked),-2.6
9,COc1ccc(-c2nnc(SCC(=O)Nc3cc(C)on3)o2)cc1,14.4
10,O=C(NCc1ccco1)/C(=C/C=C\c1ccccc1)NC(=O)c1ccc(Br)o1,-59.6
11,Cc1cccc(NC(=O)CCN2C(=O)C3C4C=CC(C4)C3C2=O)n1 (centres unmarked),5.71
12,COc1cc(OC)cc(-c2c(-c3cccs3)c3cc(-c4ccc(OC)c(F)c4)ccc3n2C)c1,12.3
13,COc1ccc(-c2cn[nH]c2-c2ccc(OC)cc2)cc1,8.51
14,Cc1ccc(S(=O)(=O)N2CCN(CC(=O)N/N=C/c3ccco3)CC2)cc1,-33
15,COc1ccc(C(=O)Nc2cc(C)nn2-c2nc3ccccc3[nH]2)c(OC)c1,-5.95
16,CC(=O)Nc1ccc(S(=O)(=O)NC(CC(=O)N2CCC3(CC2)OCCO3)C(C)C)cc1 (centres unmarked),18.9
17,CCc1ccc(S(=O)(=O)Nc2cc3c(cc2N2CCCCC2)n(C)c(=O)c(=O)n3C)cc1,-85.6
18,CCCCNc1nc(N)nc(-c2cc(Cl)ccc2O)n1,20.9
19,COc1ccc(NC(=O)C2CCCN(c3c4c(nc5ncnn35)CCC4)C2)cc1 (centres unmarked),-61.6
20,Cc1ccc2c(c1)C1CN(C)CCC1N2C(=O)/C(C#N)=C/c1ccc2c(c1)OCO2 (centres unmarked),-21.2
